# Rows were chosen to be rich in hits. Some 5.4% of all compounds tested hit in one or more screens of this group.
# IMPase Li cell – membrane-permeable IMPase blocker, potentiated with lithium; CHO-M1 cells, IP1 TR-FRET (IP-One), carbachol + lithium; Potency, µM (top dose mostly 59.4 µM), without a hit: top-dose activity, negative = IMPase inhibition, actives largely listed as inhibitors; 210,000 compounds, 0.35% hits; AID 1457;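 also: IP1 builds up when IMPase is blocked and the TR-FRET signal falls; potency is read from the fitted curve at half-maximal effect; plate controls were basal vehicle for no effect and high inhibitor control for full effect; nearly all actives have a fitted effect of over 50% in size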
#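 Concentration–response in CHO-M1 cells, lithium-potentiated; 30 min at 37C. IP1 detected by competitive TR-FRET after 10 min lysis at RT. Hill-fitted AC50.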
# HPGD inh – HPGD (human) dehydrogenase inhibition; purified HPGD, NADH fluorescence kinetic, PGE2 substrate; Potency, µM, inactives show at the highest dose activity change, negative = inhibition, actives largely listed as inhibitors; 150,000 compounds, 4.3% hits; active = well fitted inhibition curve with a large enough effect, not every such curve was filed as active; inconclusive = small, poorly fitted or top-dose-only effect, or another doubt; inactive = no such curve, though single readings can be large or run the other way; also: potency is read from the fitted curve at half-maximal effect
# Target sequence (P15428 whole entry, looked up): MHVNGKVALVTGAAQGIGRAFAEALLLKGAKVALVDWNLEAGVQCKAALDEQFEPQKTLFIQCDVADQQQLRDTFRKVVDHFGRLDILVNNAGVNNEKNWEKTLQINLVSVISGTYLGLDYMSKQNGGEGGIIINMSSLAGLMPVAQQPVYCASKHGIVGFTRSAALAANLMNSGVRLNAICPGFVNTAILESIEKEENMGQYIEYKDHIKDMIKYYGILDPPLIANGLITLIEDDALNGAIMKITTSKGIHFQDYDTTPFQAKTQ
#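 20 nM HPGD preincubated 15 min at room temperature with compound in 50 mM Tris-HCl pH 8, 0.01% Tween 20. Started with 1 mM NAD+ and 30 uM prostaglandin E2; NADH fluorescence (360/450 nm) read 5 times over 30-s intervals, last minus first.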
# 12-hLO inh – 12-hLO (ALOX12) enzyme inhibition; 150,000 compounds, 0.12% hits; P18054; Potency, µM (doses to about 57.1 µM), for inactives: top-dose activity change, negative = inhibition, actives largely listed as inhibitors; purified 12-hLO, xylenol orange hydroperoxide absorbance; also: potency is read from the fitted curve at half-maximal effect; nearly all actives have a fitted effect of over 55% in size
#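 Hydroperoxide formation by human 12-lipoxygenase from 40 uM arachidonic acid was followed colorimetrically via ferric-xylenol orange complex, using the 573/405 nm absorbance ratio. Enzyme concentration was 150 nM, with 30 min reaction at room temperature.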
# ALOX15B inhib – 15-hLO-2 (ALOX15B) enzyme inhibition; purified 15hLO-2, xylenol orange hydroperoxide absorbance; 110,000 compounds, 0.56% hits; O15296; Potency, µM (highest dose often 57.1 µM), for the others: top-dose activity change, negative = inhibition, hits mostly inhibitors; also: potency is read from the fitted curve at half-maximal effect; nearly all actives have a fitted effect of over 60% in size
#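 Screening format was qHTS against 50 nM purified 15hLO-2 in Hepes pH 7.5 with detergent. Activity follows hydroperoxide formation from 45 uM arachidonic acid, measured as 573:405 nm absorbance ratio of the ferric-xylenol orange complex.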
# IMPase cell inh – membrane-permeable compound that blocks inositol monophosphatase; P97697; CHO-M1 cells, IP1 accumulation, HTRF TR-FRET ratio; inhibition (IP1 accumulation), % at 46.1 µM; 120,000 tested, under 10 active; AID 901; active = well fitted curve in the direction sought with a large enough effect in the signal ratio, not every such curve was filed as active; inconclusive = small, poorly fitted or top-dose-only effect, or a change in a side signal; inactive = no such curve, though single readings can be large or run the other way; the % refers to the signal ratio;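 also: cells stimulated with carbachol in lithium chloride buffer; plate controls were DMSO basal wells for no effect and reference inhibitor wells for full effect; higher means more IMPase inhibition seen as more IP1 and lower FRET ratio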
# Target sequence (P97697 whole entry, looked up): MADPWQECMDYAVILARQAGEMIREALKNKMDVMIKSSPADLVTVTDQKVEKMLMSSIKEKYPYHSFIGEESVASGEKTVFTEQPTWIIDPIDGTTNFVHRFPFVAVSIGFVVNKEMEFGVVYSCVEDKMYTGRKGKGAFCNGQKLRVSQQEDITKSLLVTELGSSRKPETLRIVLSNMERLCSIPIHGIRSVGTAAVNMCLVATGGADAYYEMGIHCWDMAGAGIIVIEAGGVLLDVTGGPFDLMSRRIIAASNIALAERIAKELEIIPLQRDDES
#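 Carbachol-driven Gq signalling in CHO-M1 cells (2000/well) generates IP1. Compounds that block IMPase raise IP1 and so reduce the FRET signal from Eu-anti-IP1 and d2-IP1 after a 10 min room-temperature lysis.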
# PNC assembly inh – perinucleolar compartment assembly inhibition; PC3M PTB-GFP, PNC prevalence imaging, 16 h; active compounds read low; activity change (PNC), negative = inhibition, % at 10 µM; 140,000 compounds, 3.1% hits;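 active = readout at or below -70, meaning at least 70% loss of cells showing the perinucleolar compartment, a nuclear body marking cancer cells; inconclusive = readout between -30 and a set limit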;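 also: plate controls were DMSO wells for no effect and camptothecin positive control wells for full effect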
#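 Compounds are pinned in duplicate onto adhered PC3M cells stably expressing GFP-tagged PTB and incubated 16 h at 37 C. Cells are then fixed, nuclei stained with Hoechst, and PNC-positive cells counted.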
# Numbers without * were called inactive; u = inconclusive; x = not tested or not shown; [ ] = another dose, or the depositor's remark. Unless noted, calls follow the shape of the dose curve; as a rule, active = well fitted curve in the direction sought with a large enough effect; inconclusive = small, poorly fitted or top-dose-only effect, or another doubt; inactive = no such curve, though single readings can be large; an effect the other way counts as inactive or inconclusive. Unless noted, % is scaled to controls: 0 for no effect and ±100 for the full control effect.
SMILES,IMPase Li cell,HPGD inh,12-hLO inh,ALOX15B inhib,IMPase cell inh,PNC assembly inh
O=c1c(-c2cccs2)nc2cnc(Oc3cccc(Cl)c3)nc2n1C[C@H]1CCCO1,17%,u,-8%,-3%,x,x
COc1cc2c(cc1OC)CN(c1ccc(-c3ccccc3OC)nn1)CC2,12%[38.3 µM],35µM*,-5%,-10%,6,-17
O=C(CSc1nnc(COc2cccc3cccnc23)o1)N1CCN(C(=O)c2ccco2)CC1,6%,-15%,2%,x,-3,-100*
C/C(CC/C(C)=N/O)=N/O,-1%,-5%,-3%[11.4 µM],-6%[11.4 µM],x,x
Cc1cc(NC(=O)CSc2nnc(C3COc4ccccc4O3)n2C)no1 (centres undefined),-5%,x,x,x,x,x
O=C(c1cnn(-c2ccccc2)c1)c1ccccc1O,16%,13µM*,1%,x,0,-29
CC(C)c1ccc(/C=N/Nc2ccc(C(=O)O)cc2)cc1,5%,14µM*,1%,x,x,-9
Cc1ccccc1OCCCn1c(-c2ccc(Cl)cc2)nc2ccccc2c1=O,x,x,x,x,2,x
O=C(N/N=C/c1ccncc1)c1cc([N+](=O)[O-])cc([N+](=O)[O-])c1O,-9%[38.3 µM],28µM*,-28%,-16%,7,u
CCCC(C)c1nnc(NC(=O)C2CCCO2)s1 (centres undefined),50%[38.3 µM],11µM*,5%,-13%,17,-8
O=C(N/N=C/c1ccc2c(c1)OCO2)/C(=C/c1ccc2c(c1)OCO2)NC(=O)c1ccccc1,-6%[38.3 µM],u,-9%,1%,6,u
CCOc1ccc(NS(=O)(=O)c2ccc3c(c2)CCN3C(=O)CCC(=O)O)cc1,-14%[38.3 µM],-8%,1%,-1%,0,65
Nn1c(Cc2cccc3ccccc23)nnc1SCn1nnc2ccccc2c1=O,24%[38.3 µM],-16%,-2%,-20%,3,u
NC(=NCc1ccc(Cl)cc1Cl)NC(=O)c1nc(Cl)c(N)nc1N,5%,x,x,x,x,x
Nc1ncnc2c1ncn2[C@@H]1O[C@@H](CO)[C@H](O)[C@@H]1O,x,x,2%,-6%,-1,x
O=C(Nc1nc2ccc(S(=O)(=O)N3CCCCC3)cc2s1)c1ccncc1,38%[38.3 µM],-29%,-3%,19%,10,-4
COc1ccc(-c2nc3ccccc3s2)cc1O,-7%[38.3 µM],u,-14%,-18%,-8,-90*
Cc1ccc(O)c(N=Cc2cc(Cc3ccccc3)cc([N+](=O)[O-])c2O)c1,6%,x,x,x,x,x
O=C1c2sc3nc4ccccc4n3c2C(=O)N1c1ccccc1Cl,22%[38.3 µM],14µM*,-12%,-22%,-10,20
O=C(COC(=O)C1CC2C=CC1C2)Nc1ccc2c(c1)OC(F)(F)O2 (centres undefined),21%,-14%,-8%,x,-3,-100*
CCn1c(NC(=O)c2ccc(C)cc2)c2ccccc2nc1=O,0%,1%,6%,-1%,-1,-90*
Cc1cccc(CN2CCN([C@@H](c3ccccc3)c3ccc(Cl)cc3)CC2)c1,2%,-4%,-5%[25.6 µM],28%[25.6 µM],7[20.6 µM],x
COc1ccc(NC(=O)c2ccccc2NC(=O)c2ccco2)c(OC)c1,-10%[38.3 µM],-10%,-2%,10%,-3,u
CCn1c(CCCc2nc3c([nH]2)c(=O)n(C)c(=O)n3C)nc2c1c(=O)n(C)c(=O)n2C,-20%,-5%,2%[11.4 µM],-1%[11.4 µM],x,x
CN(Cc1ccco1)c1ncncc1-c1cccnc1,0%,x,x,2%,x,x
CSc1ccccc1C(=O)NCCSc1ccccc1,5%[38.3 µM],16µM*,1%,-5%,-1,-15
CC1CCCCN1S(=O)(=O)c1ccc(NC(=O)c2cccc(-n3cnnn3)c2)cc1 (centres undefined),9%[38.3 µM],22µM*,-3%,-6%,1,-11
O=C1C2C3C=CC(C4CC34)C2C(=O)N1/N=C/c1cccs1 (centres undefined),-8%,4.5µM*,1%,x,x,30
O=C(NCC1CCCO1)c1ccc2c(=O)n(Cc3ccco3)c(SCC(=O)N3CCCC3)nc2c1 (centres undefined),-4%[38.3 µM],u,4%,2%,1,39

# Source: PubChem BioAssay (National Center for Advancing Translational Sciences (NCATS))
